# Laboratory results: the supplement of paper PMC12282887
# ± gives the standard deviation of the averaged measurements.
# Assays:
# Assay in all cases: promoter activity interaction Z-score (Lux/OD deviation from empty-vector control); higher = stronger promoter induction by the compound
# [1] = system: E. coli BW25113 acrABp lux reporter
# Procedure, shortened: (§1)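 Reporter strains of E. coli BW25113 grew at 37°C in 40 µl LB Lennox in 384-well plates. Readings of OD600 and luminescence were taken every 30 min over 12 h, integrated over 0–8 h (wild type) or 1–9 h (deletion strains), and wells below 10% of the median growth value were excluded. Scores are Z-transformed residuals of growth-normalised luminescence from a fit against a control.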
# [2] = system: E. coli BW25113 micFp lux reporter
# Procedure, shortened: as §1
# [3] = system: E. coli BW25113 ompFp lux reporter
# Procedure, shortened: as §1
# [4] = system: E. coli BW25113 robp lux reporter
# Procedure, shortened: as §1
# [5] = system: E. coli BW25113 soxSp lux reporter
# Procedure, shortened: as §1
# [6] = system: E. coli BW25113 tolCp lux reporter
# Procedure, shortened: as §1
# [7] = 0.048 µg/ml, genetic background: wild type
# [8] = 0.048 µg/ml, genetic background: ΔmarA
# [9] = 0.048 µg/ml, genetic background: Δrob
# [10] = 0.048 µg/ml, genetic background: ΔsoxS
# [11] = 0.1 µg/ml, genetic background: wild type
# [12] = 0.1 µg/ml, genetic background: ΔmarA
# [13] = 0.1 µg/ml, genetic background: Δrob
# [14] = 0.1 µg/ml, genetic background: ΔsoxS
# [15] = 0.19 µg/ml, genetic background: wild type
# [16] = 0.19 µg/ml, genetic background: ΔmarA
# [17] = 0.19 µg/ml, genetic background: Δrob
# [18] = 0.19 µg/ml, genetic background: ΔsoxS
# [19] = 0.38 µg/ml, genetic background: wild type
# [20] = 0.38 µg/ml, genetic background: ΔsoxS
compound,measurement,setting,value
CCC(C)CCCC(=O)N[C@@H](CCN)C(=O)N[C@H](C(=O)N[C@@H](CCN)C(=O)N[C@H]1CCNC(=O)[C@H]([C@@H](C)O)NC(=O)[C@H](CCN)NC(=O)[C@H](CCN)NC(=O)[C@H](CC(C)C)NC(=O)[C@@H](CC(C)C)NC(=O)[C@H](CCN)NC1=O)[C@@H](C)O (stereo partly drawn) [Colistin],promoter activity interaction Z-score,[1]; [7],0.00962 ± 0.11
same,promoter activity interaction Z-score,[1]; [8],-0.167 ± 0.31
same,promoter activity interaction Z-score,[1]; [9],0.139 ± 0.096
same,promoter activity interaction Z-score,[1]; [10],0.0289 ± 0.14
same,promoter activity interaction Z-score,[1]; [11],0.308 ± 0.22
same,promoter activity interaction Z-score,[1]; [12],0.524 ± 0.34
same,promoter activity interaction Z-score,[1]; [13],0.0214 ± 0.021
same,promoter activity interaction Z-score,[1]; [14],-0.00861 ± 0.23
same,promoter activity interaction Z-score,[1]; [15],0.246 ± 0.16
same,promoter activity interaction Z-score,[1]; [16],-0.482 ± 0.29
same,promoter activity interaction Z-score,[1]; [17],0.192 ± 0.051
same,promoter activity interaction Z-score,[1]; [18],-0.0737 ± 0.12
same,promoter activity interaction Z-score,[1]; [19],0.607 ± 0.1
same,promoter activity interaction Z-score,[1]; [20],2.31 ± 2.5
same,promoter activity interaction Z-score,[2]; [7],-0.359 ± 0.049
same,promoter activity interaction Z-score,[2]; [8],0.0434 ± 0.083
same,promoter activity interaction Z-score,[2]; [9],0.0506 ± 0.077
same,promoter activity interaction Z-score,[2]; [10],-0.14 ± 0.12
same,promoter activity interaction Z-score,[2]; [11],-0.48 ± 0.39
same,promoter activity interaction Z-score,[2]; [12],-0.0509 ± 0.014
same,promoter activity interaction Z-score,[2]; [13],0.0439 ± 0.063
same,promoter activity interaction Z-score,[2]; [14],-0.113 ± 0.06
same,promoter activity interaction Z-score,[2]; [15],-0.562 ± 0.18
same,promoter activity interaction Z-score,[2]; [16],-0.217 ± 0.25
same,promoter activity interaction Z-score,[2]; [17],-0.229 ± 0.24
same,promoter activity interaction Z-score,[2]; [18],-0.514 ± 0.082
same,promoter activity interaction Z-score,[2]; [19],-0.607 ± 0.2
same,promoter activity interaction Z-score,[3]; [7],-0.346 ± 0.26
same,promoter activity interaction Z-score,[3]; [8],-0.0916 ± 0.57
same,promoter activity interaction Z-score,[3]; [9],-0.0368 ± 0.43
same,promoter activity interaction Z-score,[3]; [10],0.093 ± 0.28
same,promoter activity interaction Z-score,[3]; [11],-0.267 ± 0.43
same,promoter activity interaction Z-score,[3]; [12],0.449 ± 0.06
same,promoter activity interaction Z-score,[3]; [13],0.19 ± 0.37
same,promoter activity interaction Z-score,[3]; [14],0.15 ± 0.24
same,promoter activity interaction Z-score,[3]; [15],0.073 ± 0.018
same,promoter activity interaction Z-score,[3]; [16],0.452 ± 0.48
same,promoter activity interaction Z-score,[3]; [17],-0.296 ± 0.74
same,promoter activity interaction Z-score,[3]; [18],-0.0443 ± 0.14
same,promoter activity interaction Z-score,[3]; [19],0.0453 ± 0.83
same,promoter activity interaction Z-score,[3]; [20],1.11
same,promoter activity interaction Z-score,[4]; [7],0.161 ± 0.5
same,promoter activity interaction Z-score,[4]; [8],-0.748 ± 0.18
same,promoter activity interaction Z-score,[4]; [9],0.308 ± 0.074
same,promoter activity interaction Z-score,[4]; [10],0.602 ± 0.38
same,promoter activity interaction Z-score,[4]; [11],0.156 ± 0.63
same,promoter activity interaction Z-score,[4]; [12],-0.00162 ± 0.4
same,promoter activity interaction Z-score,[4]; [13],-0.329 ± 0.5
same,promoter activity interaction Z-score,[4]; [14],1.13 ± 0.73
same,promoter activity interaction Z-score,[4]; [15],0.641 ± 1.4
same,promoter activity interaction Z-score,[4]; [16],-0.0677 ± 0.0062
same,promoter activity interaction Z-score,[4]; [17],-0.869 ± 0.76
same,promoter activity interaction Z-score,[4]; [18],-0.113 ± 0.049
same,promoter activity interaction Z-score,[4]; [19],-1.15 ± 0.17
same,promoter activity interaction Z-score,[4]; [20],-1.35 ± 0.85
same,promoter activity interaction Z-score,[5]; [7],-0.0522 ± 0.2
same,promoter activity interaction Z-score,[5]; [8],0.182 ± 0.078
same,promoter activity interaction Z-score,[5]; [9],0.268 ± 0.048
same,promoter activity interaction Z-score,[5]; [10],0.235 ± 0.097
same,promoter activity interaction Z-score,[5]; [11],-0.219 ± 0.34
same,promoter activity interaction Z-score,[5]; [12],0.306 ± 0.074
same,promoter activity interaction Z-score,[5]; [13],0.144 ± 0.06
same,promoter activity interaction Z-score,[5]; [14],0.368 ± 0.28
same,promoter activity interaction Z-score,[5]; [15],-0.09 ± 0.072
same,promoter activity interaction Z-score,[5]; [16],0.135 ± 0.0049
same,promoter activity interaction Z-score,[5]; [17],-0.469 ± 0.47
same,promoter activity interaction Z-score,[5]; [18],0.108 ± 0.33
same,promoter activity interaction Z-score,[5]; [19],-0.417 ± 0.57
same,promoter activity interaction Z-score,[5]; [20],-0.517
same,promoter activity interaction Z-score,[6]; [7],-0.508 ± 0.048
same,promoter activity interaction Z-score,[6]; [8],-0.536 ± 0.12
same,promoter activity interaction Z-score,[6]; [9],0.211 ± 0.004
same,promoter activity interaction Z-score,[6]; [10],0.982 ± 0.44
same,promoter activity interaction Z-score,[6]; [11],-0.675 ± 0.32
same,promoter activity interaction Z-score,[6]; [12],0.378 ± 0.075
same,promoter activity interaction Z-score,[6]; [13],-0.935 ± 0.56
same,promoter activity interaction Z-score,[6]; [14],0.791 ± 0.7
same,promoter activity interaction Z-score,[6]; [15],-0.155 ± 0.13
same,promoter activity interaction Z-score,[6]; [16],-1.61 ± 0.11
same,promoter activity interaction Z-score,[6]; [17],-0.925 ± 0.63
same,promoter activity interaction Z-score,[6]; [18],-0.699 ± 0.78
same,promoter activity interaction Z-score,[6]; [19],-0.255 ± 0.42
same,promoter activity interaction Z-score,[6]; [20],-0.469 ± 0.66
